Inconclusive results are not listed. Activity calls are given as the source filed them. Calls come from the whole dose curve; as a rule, active = well fitted inhibition curve with a large enough effect; inconclusive = small, poorly fitted or top-dose-only effect; inactive = no such curve, though single readings can be large or run the other way.
The compounds below were run against Cruzipain (Trypanosoma cruzi) (UniProt P25779) (assay: Confirmation qHTS Assay for Inhibitors of Cruzain). Conditions: purified cruzain, Z-FR-AMC fluorescence, 0.01% Triton.
Chain of Cruzipain (Trypanosoma cruzi) (P25779 123-467 limits assumed): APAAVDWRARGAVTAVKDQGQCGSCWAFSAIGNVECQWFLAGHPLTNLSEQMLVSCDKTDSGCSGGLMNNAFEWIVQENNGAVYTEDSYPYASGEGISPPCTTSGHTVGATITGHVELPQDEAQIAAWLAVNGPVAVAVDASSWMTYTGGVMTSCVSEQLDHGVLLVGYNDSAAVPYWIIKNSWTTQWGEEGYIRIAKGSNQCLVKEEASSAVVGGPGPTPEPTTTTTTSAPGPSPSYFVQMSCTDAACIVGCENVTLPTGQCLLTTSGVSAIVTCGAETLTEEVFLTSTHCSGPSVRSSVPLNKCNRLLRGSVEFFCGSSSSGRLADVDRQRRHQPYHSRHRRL
Method in brief: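 Reaction progress from the 60 s rise in AMC fluorescence (ex 360, em 450 nm) after adding 2 uM Z-FR-AMC. Before this, 1.5 nM cruzain sat 15 min at room temperature with compound in pH 5.5 acetate buffer with 5 mM DTT and 0.01% Triton X-100.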
Note: nearly all actives have a fitted effect of over 40% in size.
Potency is the fitted concentration of half-maximal effect.
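Throughout, for Activity change, negative = inhibition: plate controls were uninhibited enzyme control for no effect and buffer wells lacking enzyme for full effect.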

Activity change, negative = inhibition, inactive:
CCn1cnc2c(NCc3cccnc3)nc(C#N)nc21 -4.84%
O=C(Cc1nnc(CNC(=O)c2ccccc2)o1)Nc1cc(C(F)(F)F)ccc1Cl -8.68%
CC(C)(C)OC(=O)Cc1nnc(-c2cc3ccccc3[nH]2)o1 0.423%
CCCNC(=O)Cn1c(SCc2ccccc2C)nc2ccncc21 -2.3%
CCOC(=O)c1ccc(N2CSC3=C(C#N)C(c4cccs4)CC(=O)N3C2)cc1 (stereo not drawn) -9.35%
COc1ccc(-c2nnc(NC(=O)c3ccc(S(=O)(=O)N4CCCc5ccccc54)cc3)o2)cc1 -17.1%
Cc1oc(=O)c(NC(=O)c2ccc(Cl)cc2)cc1C(=O)c1ccccc1 -10.8%
Cc1csc(N/N=C/c2ccc(O)c([N+](=O)[O-])c2)n1 -63.9%
CC1CCN(c2oc(-c3cccc4ccccc34)nc2C#N)CC1 -40.4%
CCOc1ccc(NC(=O)c2ccc(CNc3c(NC4CCCCC4)c(=O)c3=O)cc2)cc1 1.77%
O=C(Cn1cc(CNC(=O)C2CCCCC2)nn1)Nc1cc(C(F)(F)F)ccc1Cl 0.597%
COc1cccc(CNC(=O)c2ccc3c(c2)N(Cc2ccc(F)cc2Cl)C(=O)c2ccccc2S3)c1 2.24%
COc1ccc(/C=N/NC(=O)c2ccc(Br)cc2)cc1Cn1cc(Cl)cn1 -13.6%
c1ccc(CN(Cc2ccccc2)Cc2nnc(-c3cc4ccccc4[nH]3)s2)cc1 -2.53%
Cc1ccc2[nH]c(=O)c(NC(N)=S)nc2c1 -16.5%

Potency, active:
COc1nc(C#N)nc(N2CCCC2)n1 3.98 µM
CCc1ccc(OCCCCn2c(CCNC(=O)C3CCCCC3)nc3ccccc32)cc1 1.58 µM
CCN(CC)c1nc(C#N)nc(OC)n1 7.08 µM
C/C(CC(=O)Nc1cc(Cl)ccc1Cl)=N\NC(N)=S 1.12 µM
Cc1ccc(Nc2nc(C#N)nc(NC3CCCC3)n2)cc1 0.447 µM
CCC(C)[C@@H](N)C(=O)N/N=C/c1ccc2ncccc2c1 (stereo partly drawn) 22.4 µM
CCCNc1nc(C#N)nc(Nc2ccccc2)n1 0.794 µM
COc1cc(C(=O)COC(=O)CNC(=O)C2CCCCC2)cc(OC)c1OC 7.94 µM
N#Cc1nc(N2CCCC2)nc(N2CCCC2)n1 7.08 µM
N#Cc1nc(NCC(F)F)c2ncn(-c3cc(F)cc(F)c3)c2n1 0.0562 µM
Clc1ccc2[nH]c3c(NCCCN4CCOCC4)ncnc3c2c1 12.6 µM
O=C(NC1CCCC1)c1ccc2nc(-c3ccco3)c(-c3ccco3)nc2c1 8.91 µM
CCNc1nc(C#N)nc(N2CCCCC2)n1 5.01 µM
CC(C)Nc1nc(C#N)nc(NC(C)C)n1 28.2 µM
NC(=S)N/N=C/c1ccc(-c2ccc(Cl)c(Cl)c2)o1 2 µM
Cc1cc(C)cc(OCCCn2c(CCNC(=O)C3CCCCC3)nc3ccccc32)c1 0.891 µM
O=C(Nc1ccccc1)c1ccc2nc(-c3ccco3)c(-c3ccco3)nc2c1 7.94 µM
NC(=S)N/N=C\c1ccc(-c2cccc(Cl)c2Cl)o1 1 µM
O=C(CNC(=O)c1ccc2ccccc2c1)OC(C(=O)Nc1cc(C(F)(F)F)ccc1Cl)c1ccccc1 (stereo not drawn) 4.47 µM
Cc1ccc(C(=O)C(OC(=O)CNC(=O)COc2ccccc2C)c2ccccc2)cc1 (stereo not drawn) 3.16 µM
O=C(COc1ccc(F)cc1)NCCc1nc2ccccc2[nH]1 0.199 µM
NC(=S)N/N=C/c1ccc(-c2cc(Cl)ccc2Cl)o1 2 µM
CCC(C)c1ccccc1OCCn1c(CCNC(=O)C2CCCCC2)nc2ccccc21 (stereo not drawn) 10 µM
